# Compound activity (PubChem)
# Rows were chosen to be rich in hits. Some 11% of all compounds tested hit in one or more screens of this group.
# ALDH1A1 inh = blocks purified human ALDH1A1 activity | Potency, µM (doses to about 75.3 µM), for inactives: top-dose activity, negative = inhibition, hits mostly inhibitors | hit rate 7.3% among 220,000 | AID 1030 | P00352 | Purified ALDH1A1, NADH fluorescence, propionaldehyde substrate;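 further: potency means the concentration at half of the fitted maximal effect; plate controls were no enzyme wells and a reference inhibitor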
# ALOX12 inhib = blocks human 12-lipoxygenase activity; P18054; purified 12-hLO, xylenol orange hydroperoxide absorbance; Potency, µM (series often up to 57.1 µM), inactives show at the top dose activity change, negative = inhibition, most hits filed as inhibitors; hit rate 0.12% among 150,000; active means well fitted curve in the direction sought with a large enough effect; inconclusive means small, poorly fitted or top-dose-only effect, or another doubt; inactive means no such curve, though single readings can be large; an effect the other way counts as inactive or inconclusive; further: potency means the concentration at half of the fitted maximal effect; nearly all actives have a fitted effect of over 55% in size
#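 Hydroperoxide output read as Fe(III)-xylenol orange absorbance, 573-to-405 nm ratio, after 30 min reaction with 40 uM arachidonic acid. Enzyme: 150 nM purified human 12hLO, 15 min compound preincubation; 25 mM Hepes pH 7.0, room temperature.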
# PNC assembly inh = inhibitors of perinucleolar compartment assembly. PC3M PTB-GFP, PNC prevalence imaging, 16 h; stronger effect = lower value. hit rate 3.1% among 140,000. activity change (PNC), negative = inhibition, % at 10 µM;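 active means readout at or below -70, meaning at least 70% loss of cells showing the perinucleolar compartment, a nuclear body marking cancer cells; inconclusive means readout between -30 and a set limit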;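 further: plate controls were DMSO wells for no effect and camptothecin positive control wells for full effect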
#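 PC3M cells stably expressing PTB-GFP, 750–1000 cells/well, treated 16 h at 37 °C with compound (23 nl of library stock), in duplicate. After paraformaldehyde fixation and Hoechst stain, imaged at 20x; PNC prevalence scored by image analysis.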
# HPGD inh = inhibitors of human 15-hydroxyprostaglandin dehydrogenase (HPGD); Potency, µM, inactives show top-dose activity change, negative = inhibition, hits mostly inhibitors; AID 894; hit rate 4.3% among 150,000; purified HPGD, NADH fluorescence kinetic, PGE2 substrate; further: potency means the concentration at half of the fitted maximal effect
# Target sequence (P15428 whole entry, looked up): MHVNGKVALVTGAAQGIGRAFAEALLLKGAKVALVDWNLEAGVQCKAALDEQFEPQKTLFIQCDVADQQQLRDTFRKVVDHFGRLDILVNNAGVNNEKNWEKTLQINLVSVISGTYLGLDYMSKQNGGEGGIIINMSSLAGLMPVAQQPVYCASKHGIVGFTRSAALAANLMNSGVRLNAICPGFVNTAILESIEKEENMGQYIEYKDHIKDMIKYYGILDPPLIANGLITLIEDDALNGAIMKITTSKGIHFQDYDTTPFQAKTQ
#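 20 nM HPGD preincubated 15 min at room temperature with compound in 50 mM Tris-HCl pH 8, 0.01% Tween 20. Started with 1 mM NAD+ and 30 uM prostaglandin E2; NADH fluorescence (360/450 nm) read 5 times over 30-s intervals, last minus first.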
# IMPase Li inh = cell-permeable IMPase inhibitors with lithium potentiation; CHO-M1 cells, IP1 TR-FRET (IP-One), carbachol + lithium; Potency, µM (titrated, usually from 59.4 µM), inactives show at the top dose activity, negative = IMPase inhibition, actives largely listed as inhibitors; hit rate 0.35% among 210,000; active means well fitted curve in the direction sought with a large enough effect; inconclusive means small, poorly fitted or top-dose-only effect, or another doubt; inactive means no such curve, though single readings can be large; an effect the other way counts as inactive or inconclusive;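 further: IP1 builds up when IMPase is blocked and the TR-FRET signal falls; potency means the concentration at half of the fitted maximal effect; plate controls were basal vehicle for no effect and high inhibitor control for full effect; nearly all actives have a fitted effect of over 50% in size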
#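 IP1 accumulation measured by competitive TR-FRET in lysed CHO-M1 cells after 30 min compound exposure at 37C, with a small lithium addition to potentiate weak responses. Hill-equation AC50 from ratio and donor-channel data.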
# IMPase inh = IMPase inhibition in cells | inhibition (IP1 accumulation), % at 46.1 µM | 120,000 tested, under 10 active | CHO-M1 cells, IP1 accumulation, HTRF TR-FRET ratio | P97697; active means well fitted curve in the direction sought with a large enough effect in the signal ratio, not every such curve was filed as active; inconclusive means small, poorly fitted or top-dose-only effect, or a change in a side signal; inactive means no such curve, though single readings can be large or run the other way; the % refers to the signal ratio;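 further: cells stimulated with carbachol in lithium chloride buffer; plate controls were DMSO basal wells for no effect and reference inhibitor wells for full effect; higher means more IMPase inhibition seen as more IP1 and lower FRET ratio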
# Target sequence (P97697 whole entry, looked up): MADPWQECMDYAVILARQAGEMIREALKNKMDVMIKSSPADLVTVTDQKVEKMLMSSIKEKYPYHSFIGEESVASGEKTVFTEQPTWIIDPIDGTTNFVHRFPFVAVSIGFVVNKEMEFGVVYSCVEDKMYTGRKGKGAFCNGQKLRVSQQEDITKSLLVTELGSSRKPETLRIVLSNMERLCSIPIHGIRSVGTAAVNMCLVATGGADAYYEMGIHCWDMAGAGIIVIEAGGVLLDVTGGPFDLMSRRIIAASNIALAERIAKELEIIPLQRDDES
#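 The IP-One HTRF competitive assay in carbachol-stimulated CHO-M1 cells quantifies cellular IP1. Compounds spanned up to 46 uM final, and activity is expressed as AC50 from concentration-response fits of the ratio and donor data.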
# * = called active by the depositor; ? = inconclusive; · = no result shown; [ ] = dose if it differs, or a comment. Unless noted, the call rests on the fitted dose curve; in most records, active means well fitted inhibition curve with a large enough effect (not every such curve was filed as active); inconclusive means small, poorly fitted or top-dose-only effect, or another doubt; inactive means no such curve, though single readings can be large or run the other way. Unless noted, on the % scale 0 is the no-effect control and ±100 the full control effect.
SMILES,ALDH1A1 inh,ALOX12 inhib,PNC assembly inh,HPGD inh,IMPase Li inh,IMPase inh
FC(F)Oc1ccc(-c2csc(Cc3nnc4n3CCCCC4)n2)cc1,1%,4%,-100*,-15%,2%,-7
CCOC(=O)c1c(C)oc2c1cc(NS(=O)(=O)c1ccc(C)cc1)c1ccccc12,·,·,·,·,·,1
O=c1ccc2cc3c4c(c2o1)CCCN4CCC3,?,·,·,·,10%,·
CC(=O)c1sc(N/N=C\c2cccc(Br)c2)nc1C,25µM*,-17%,-85*,28µM*,6%,·
O=C(CNC(=O)c1ccco1)OCc1ccc(Cl)cc1,?,-3%,-81*,-12%,17%[38.3 µM],?
COC(=O)c1c(NC(=O)c2cc3ccccc3c(=O)o2)sc2c1CCCC2,·,·,·,·,·,1
O=c1c(-c2ccc(F)cc2)nc2cnc(N3CCNCC3)nc2n1-c1ccccc1,?,·,·,·,0%,·
Cn1c(=O)n(C)c2cc(NS(=O)(=O)c3ccc(F)cc3)c(NCc3ccccc3)cc21,·,·,·,·,·,3
CC1Cn2c(CCc3ccccc3)nnc2S1 (stereo not drawn),?,8%,29,28µM*,22%[38.3 µM],1
Cc1nc(C)c(C(=O)C2=C(O)C(=O)N(CCCN(C)C)C2c2ccco2)s1 (stereo not drawn),?,-5%,-81*,-12%,-7%[38.3 µM],5
Cc1ccc(NC(=O)Cn2cc(C(=O)C3CCCCC3)c3ccccc32)cc1,·,·,·,·,·,-5
Nc1c(S(=O)(=O)O)cc(Nc2cccc(S(N)(=O)=O)c2)c2c1C(=O)c1ccccc1C2=O,?,-21%[11.4 µM],·,?,3%,·
CCSc1ccccc1C(=O)N1CCN(c2ccc([N+](=O)[O-])cc2)CC1,14µM*,·,·,·,16%,·
O=C(N/N=C1/C(=O)c2cccc3cccc1c23)c1ccc(Cl)cc1,?,-7%,2,28µM*,47%[38.3 µM],-1
O=C1C[C@@H](O)[C@@H](O)[C@H]2[C@@H]3C(=O)N(C4CCCCC4)C(=O)[C@@H]3CC[C@H]12,-13%[13.5 µM],·,·,·,·,·
CC(C)C[C@@H](C=O)NC(=O)[C@H](CC(C)C)NC(=O)[C@H](CC(C)C)NC(=O)OCc1ccccc1,14µM*,·,·,·,7%,·
N.N.N.N.N.N.N.N.N.N.N.N.N.N.O.O.[Ru].[Ru].[Ru],·,-13%,·,·,·,6
CC1(C)CC(=O)C(C=Nc2ccc(C(=O)c3ccccc3)cc2N=CC2=C(O)CC(C)(C)CC2=O)=C(O)C1,10µM*,·,·,·,20%,·
COc1ccc(C(=O)N2CCC(C(=O)c3c(C)cc(C)cc3C)CC2)cc1,22µM*,·,·,·,·,·
CCC/C=C(\CCC)C(NS(=O)(=O)c1ccc(C(F)(F)F)cc1)c1ccc(-c2ccccc2)cc1 (stereo not drawn),22µM*,3%,·,-15%,-4%,·
COc1ncc2nc(-c3cn(C)c4ccccc34)c(=O)n(C)c2n1,?,·,·,·,0%,·
CN(C)c1ncc2nc(-c3ccc(Cl)cc3)c(=O)n(CCC#N)c2n1,?,·,·,·,-4%,·
COc1ccc(C(=O)c2ccc(N3CCOCC3)cc2)c(OC)c1,1.1µM*,-13%,?,·,·,-9
c1ccc(OCCN2C3=NCCN3c3ccccc32)cc1,4%,1%,-90*,·,·,17
COC(=O)C(NC(=O)c1ccco1)(Nc1cc(C)ccn1)C(F)(F)F (stereo not drawn),9%,0%,-100*,-8%,2%,11
CCC(=O)N1CCc2cc(S(=O)(=O)CCC(=O)N3CCc4ccccc4C3)ccc21,13µM*,0%,?,-3%,?,-1
CO/N=C(/C)CCC(=O)OC[C@@H]1O[C@H](C#Cc2ccccc2)C=C[C@@H]1Oc1ccc(C)cc1,1%[13.5 µM],·,·,·,·,·
Nc1[nH][nH]c(=O)c1N=Nc1cccc(Cl)c1,4%,·,·,·,24%,·
O=c1cnc2cnc(Nc3ccccc3)nc2n1C1CC1,-1%,·,·,·,13%,·
CC(=O)Nc1cccc(C(=O)/C=C/c2ccc(C)cc2)c1,-2%,0%,?,-6%,10%,8
